# HSF-1 act – increases HSF-1 driven luciferase reporter signal; NIH3T3-HGL HSF-1 luciferase reporter, MG132, 8 h; 100% = twice DMSO control signal; activation, % at 9 µM; actives 1.7% (n = 300,000); AID 504408;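 active means mean replicate activation of at least 50% with a set share of replicates each reaching 50%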;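 further: 0% = median of the neutral control wells and 100% = twice that signal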
# esBAF inh – blocks esBAF chromatin remodeling in mouse ES cells. Bmi1-luciferase knock-in reporter, 24 h; 100% = twice the neutral-well signal. actives 2% (n = 350,000). AID 602393. reporter increase, % at 12.5 µM; in the data active means activation above about 40%;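 further: 0% = median of the plate's neutral control wells and 100% = double that signal; a rise in the Bmi1 reporter signal indicates esBAF inhibition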
# Vif inh – HIV Vif inhibition; AID 602346; inhibition, % at 7.49 µM; HEK293T cells, Vif self-association by quenched fluorescence, imaging, 24 h; actives 0.35% (n = 340,000); in the data active means inhibition above about 50%, passing the limit was not always enough
# HSF1 inh – HSF1 inhibition; actives 0.77% (n = 300,000); activity change, negative = inhibition, % at 7.5 µM (by protocol); NIH3T3-HGL HSE-luciferase, MG132-induced, luminescence 8 h; stronger effect = lower value;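 active means more than half of replicate wells show activity change below -50%, luminescence cut by over half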;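 further: luciferase reports HSF-1 transcriptional activity via heat shock element; 0% = median of DMSO wells and -100% = zero luminescence signal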
# * hit, by the source's call; ? = inconclusive; / = no result given; ! = not confirmed by another sample. An excerpt weighted towards active compounds, which were near 3.4% of everything screened.
SMILES,HSF-1 act,esBAF inh,Vif inh,HSF1 inh
C[C@H](O)C#Cc1cnc2c(c1)C(=O)N([C@H](C)CO)C[C@H](C)[C@H](CN(C)C(=O)CC1CC1)O2,/,-1,/,/
O=C(O)c1cnn(-c2nc(-c3cccc([N+](=O)[O-])c3)cs2)c1C(F)(F)F,63*,-1,-7,18
N#Cc1cccc(-c2ccc3c(c2)[C@H]2[C@H](CCN2C(=O)c2ccncc2)[C@H](CO)N3)c1,/,18,/,/
CC(C)NC(=O)N(C)C[C@H]1Oc2ccc(NC(=O)C3CCCCC3)cc2C(=O)N([C@H](C)CO)C[C@H]1C,/,0,/,/
NC(=O)N1CCC2(CC1)NC(=O)N(c1ccccc1)N2,-7,/,0,5
CC1(C)CC(NC(=O)C2CCC(=O)N(Cc3ccccc3F)C2)CC(C)(C)C1 (centres undefined),21,47*,-5,10
CCOc1ccc2nc(N3CCC(C(=O)N4CCN(C5CCCCC5)CC4)CC3)sc2c1,-6,65*,0,-4
O=C(C[C@@H]1CC[C@@H]2[C@H](COC[C@H](O)CN2S(=O)(=O)c2cccc(F)c2)O1)NCc1ccncn1,/,-1,/,/
S=C(N/N=C/c1ccc(Br)cc1)N1CCCCC1,55*,50*,-3,32
COc1ccc(Nc2oc(-c3ccc(Cl)cc3)nc2C#N)cc1,?,58*,7,26
CCOc1ccc2c(c1)C(=NNC(=O)c1ccncc1)c1cc(OCC)ccc1-2,30,54*,-5,6
O=c1c2ccccc2oc2ccc(NCCCN3CCOCC3)cc12,14,-6,3,18
C[C@@H]1CCCCO[C@@H](CN(C)C(=O)C2CCCCC2)[C@@H](C)CN([C@@H](C)CO)C(=O)c2cc(NS(=O)(=O)c3ccc(F)cc3)ccc2O1,/,1,/,/
C[C@@H]1CN([C@@H](C)CO)C(=O)c2cccc(N(C)C)c2O[C@@H]1CN(C)C(=O)Nc1ccc2c(c1)OCO2,/,2,/,/
Cc1ccc(C(=O)CC(=O)c2cccc(F)c2)c(O)c1,8,46*,-8,11
Cc1ccc(C(=O)NCC(=O)Nc2ccc3c(c2)CCC3)cc1C,/,6,-9,/
O=C(/C=C\c1ccco1)Nc1cc([N+](=O)[O-])ccc1F,-32,/,64*,-24
Cc1ccc(C(=O)c2ccccc2C(=O)OCC(=O)NCCc2ccc(Cl)cc2Cl)cc1,54*,/,0,31
Cc1c(OCC(=O)N(C)C)ccc2c3c(c(=O)oc12)CCCCC3,5,-4,-14,-4
COc1ccc(OC)c(NC(=O)CCc2nnc3ccc(N4CCC(C)CC4)nn23)c1,1,-3,-11,3
CCOC(=O)c1sc2nc(C3CC3)cc(-c3ccc(F)cc3)c2c1N,-4,-8,1,0
CSCc1ccc(C(=O)Nc2ccc(C(N)=O)cc2)cc1,55*,/,-4,14
Cc1ccsc1C1NC(=O)c2c(sc3c2CCCC3)N1 (centres undefined),36,50*,2,20
CCN(CC)c1ccc(N=Cc2ccc(N(CC)CC)cc2O)cc1,10,-16,-6,7
CS(=O)(=O)N1N=C(c2ccc(Br)cc2)CC1c1ccc2c(c1)OCO2 (centres undefined),77*,54*,-3,42
SMILES,HSF-1 act,esBAF inh,Vif inh,HSF1 inh
CC1Cc2ccccc2N1C(=O)CSc1ncc(-c2ccc(F)cc2)n1C (centres undefined),67*,12,0,49
CC(=O)COc1ccc2c3c(c(=O)oc2c1C)CCCCC3,30,45*,8,14
Cc1ccc(-n2nc3ccc(NC(=O)C(C)C)cc3n2)cc1,30,100*,-1,4
O=C(Nc1cnn(Cc2ccc(F)cc2)c1)c1cc(-c2cccs2)on1,-10,/,57*,-6
COc1ccc(C(=O)/C=C/c2cc(C(=O)O)cc3c2OCOC3)c(O)c1,95*,59*,6,70
CCc1cc(C(=O)Cc2nc3ccccc3[nH]2)c(O)cc1O,-2,47*,8,7
C[C@H]1CN([C@@H](C)CO)C(=O)Cc2cc(NC(=O)C3CCCCC3)ccc2O[C@@H]1CN(C)C(=O)Nc1ccc2c(c1)OCO2,/,42*,/,/
COc1ccc(CN(C)C[C@H]2Oc3ccc(NS(=O)(=O)c4cn(C)cn4)cc3C(=O)N([C@@H](C)CO)C[C@@H]2C)cc1,/,-3,/,/
Cc1cc(-c2ccccc2)n2ncc(-c3ccccc3)c2n1,-55,/,-16,-42
CC(=O)C1=C(O)CC(C)(C)CC1=NCc1nc2ccccc2[nH]1,2,-7,-1,-5
COc1ccc(S(=O)(=O)N[C@H]2CC[C@@H](CC(=O)N3CCc4ccccc4C3)O[C@H]2CO)cc1,/,2,/,/
Cc1ccc(O)c(C(=O)CC(=O)c2ccccc2Cl)c1,19,/,-8,10
O=C(O)c1ccc(-c2noc(-c3cccc(Cl)c3)n2)cc1,/,63*,-5,/
Cc1noc(C)c1S(=O)(=O)Nc1cccc2c1O[C@H](CN(C)Cc1ccc(C(=O)O)cc1)[C@H](C)CN([C@H](C)CO)C2=O,/,-2,/,/
COC(=O)C[C@H]1C[C@@H]2c3cc(NS(=O)(=O)c4ccc(F)cc4)ccc3O[C@@H]2[C@@H](CO)O1,/,3,/,/
COc1ccc(/C=C/C(=O)C2C(=O)C=C(C)OC2=O)cc1O (centres undefined),31,51*,7,13
COc1ccc(/C=C/C(=O)c2cc(Br)ccc2OC(=O)c2ccco2)cc1OC,18,-3,-6,15
COc1cccc(S(=O)(=O)N(C)C[C@@H]2Oc3ncc(-c4cccc(C(F)(F)F)c4)cc3C(=O)N([C@H](C)CO)C[C@@H]2C)c1,/,-7,/,/
O=S(=O)(N[C@@H]1CC[C@H](CCn2cc(-c3cccnc3)nn2)O[C@@H]1CO)c1ccccc1,/,1,/,/
Cc1ccc(NC(=O)CCC(=O)NNC(=O)NC2CCCCC2)c(C)c1,-5,-7,79*,0
CCCNC(=O)C[C@H]1CC[C@@H]2[C@@H](COc3ccc(NS(=O)(=O)CC)cc3C(=O)N2C)O1,/,-2,/,/
CCOc1cc(/C=N/Nc2ncnc(Cl)c2N)ccc1O,-5,57*,-6,5
CC1=NN(C(N)=S)C(=O)C1N=Nc1ccc(F)cc1 (centres undefined),53*,68*,1,31
COCCCNC(=O)c1ccc2c3c(onc13)-c1ccccc1C2=O,139*,/,-23,100
C[C@H]1CN([C@@H](C)CO)S(=O)(=O)c2ccc(C#Cc3ccccc3F)cc2O[C@H]1CN(C)C(=O)c1ccc2c(c1)OCO2,/,19,/,/
COc1ccc(CN(C)C[C@@H]2Oc3c(NS(=O)(=O)c4cccs4)cccc3C(=O)N([C@@H](C)CO)C[C@@H]2C)cc1,/,-1,/,/
Cn1c(C(=O)NN)cc2cc(OCc3ccccc3)ccc21,-86,4,4,-84*
Cc1nn(C)cc1NC(=O)C[C@@H]1CC[C@@H]2[C@@H](COc3ccc(NC(=O)C4CCC4)cc3C(=O)N2C)O1,/,-5,/,/
O=C(NC(=S)Nc1ccc(F)cc1)c1ccc2c(c1)OCCO2,-73,/,-3,-68*
CCNC(=O)C[C@H]1CC[C@H](NS(=O)(=O)c2ccc(C)cc2)[C@H](CO)O1,/,5,/,/

# High-throughput results (PubChem)
